Data on 40 compounds can be found in PubChem BioAssay AID720555 (National Center for Advancing Translational Sciences (NCATS), 2013).

Molecules are shown by their SMILES. Several values for one entry are separate records, joined by “and”; a condition that tells them apart may be missing. Equal entries are not always repeated. Results filed as inconclusive are left out. Activity calls are given as the source filed them. The call rests on the fitted dose curve; in most records, active means well fitted inhibition curve with a large enough effect; inconclusive means small, poorly fitted or top-dose-only effect; inactive means no such curve, though single readings can be large or run the other way.

This experiment deals with RecQ-like DNA helicase BLM (Homo sapiens) (UniProt P54132). In words: qHTS for Inhibitors of Bloom's syndrome helicase (BLM): Helicase DNA unwinding fluorescent orthogonal confirmatory assay for SAR. As to conditions: fluorescence, orthogonal confirmation; series mostly up to 55.6 µM; activity change, negative = inhibition: at the top concentration. The source says: Human RecQ DNA helicases participate in maintenance of genome stability and DNA repair. While other types of helicases have been explored as targets for drug development, members of the RecQ family have remained less well characterized. Mutations of the Bloom helicase gene have been associated with the rare human genetic disease called Bloom syndrome. […] Moreover, identified inhibitors can be used in cells and animal models to examine the consequences of inhibition on the survival of cancer cells where it has been shown that BLM plays an important role.
Sequence of RecQ-like DNA helicase BLM (Homo sapiens) (P54132 whole entry, looked up): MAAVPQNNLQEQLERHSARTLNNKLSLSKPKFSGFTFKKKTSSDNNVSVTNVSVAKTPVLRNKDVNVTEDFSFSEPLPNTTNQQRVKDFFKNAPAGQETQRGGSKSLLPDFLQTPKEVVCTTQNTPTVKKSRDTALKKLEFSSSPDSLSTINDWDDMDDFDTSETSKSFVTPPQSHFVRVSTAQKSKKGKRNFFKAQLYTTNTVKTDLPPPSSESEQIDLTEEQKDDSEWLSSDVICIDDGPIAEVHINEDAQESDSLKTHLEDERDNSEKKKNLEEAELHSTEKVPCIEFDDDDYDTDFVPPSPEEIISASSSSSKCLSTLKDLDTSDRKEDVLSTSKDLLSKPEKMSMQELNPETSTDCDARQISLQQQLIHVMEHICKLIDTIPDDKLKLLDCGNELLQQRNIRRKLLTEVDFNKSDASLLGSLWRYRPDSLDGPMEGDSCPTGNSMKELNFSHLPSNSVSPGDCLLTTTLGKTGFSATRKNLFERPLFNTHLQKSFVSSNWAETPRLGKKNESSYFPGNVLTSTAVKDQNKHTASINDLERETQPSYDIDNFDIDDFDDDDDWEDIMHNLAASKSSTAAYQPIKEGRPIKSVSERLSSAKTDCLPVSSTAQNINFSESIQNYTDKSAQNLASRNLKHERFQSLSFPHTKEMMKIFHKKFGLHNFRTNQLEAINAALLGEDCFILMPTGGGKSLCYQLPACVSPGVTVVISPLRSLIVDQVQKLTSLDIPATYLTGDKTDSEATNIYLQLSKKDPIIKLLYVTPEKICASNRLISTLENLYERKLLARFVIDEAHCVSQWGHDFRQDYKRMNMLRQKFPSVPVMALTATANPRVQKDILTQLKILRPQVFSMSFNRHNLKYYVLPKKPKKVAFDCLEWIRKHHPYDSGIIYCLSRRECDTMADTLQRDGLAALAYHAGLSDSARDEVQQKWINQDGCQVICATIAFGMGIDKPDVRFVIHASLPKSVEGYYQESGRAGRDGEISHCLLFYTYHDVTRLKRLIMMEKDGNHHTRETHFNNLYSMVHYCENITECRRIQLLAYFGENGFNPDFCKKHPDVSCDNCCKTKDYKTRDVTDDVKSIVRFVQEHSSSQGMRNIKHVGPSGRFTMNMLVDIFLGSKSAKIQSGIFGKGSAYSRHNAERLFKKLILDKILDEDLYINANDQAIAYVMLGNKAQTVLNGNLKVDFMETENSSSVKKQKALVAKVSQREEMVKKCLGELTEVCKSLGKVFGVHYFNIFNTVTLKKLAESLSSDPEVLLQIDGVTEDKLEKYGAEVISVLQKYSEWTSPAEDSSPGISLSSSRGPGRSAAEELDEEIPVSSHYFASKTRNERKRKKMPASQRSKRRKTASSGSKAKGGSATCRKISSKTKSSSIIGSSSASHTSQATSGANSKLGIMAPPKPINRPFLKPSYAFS
A fluorescence-based, biochemical assay in 1536 well format was developed to evaluate inhibition of BLM DNA unwinding activity. This assay was used to screen the MLPCN library. The resulting compounds were subjected to orthogonal and secondary biochemical assays to triage the initial hits, to classify compounds based on mode of action and to derive structure activity relationships (SARs) of candidate effectors. The data herein is the result of the Helicase DNA unwinding fluorescent orthogonal confirmatory assay. This fluorescent-based assay employs a purified BLM enzyme and utilizes gel electrophoresis to monitor the helicase-mediated unwinding of a fluorescently-labeled DNA substrate. For this assay decrease in the single-stranded DNA product band on the gel = inhibition of the BLM helicase activity. Inhibition is the desired outcome for this assay.
NIH Chemical Genomics Center [NCGC]
NIH Molecular Libraries Probe Centers Network [MLPCN]
Assay Submitter (PI): Opher Gileadi, Structural Genomics Consortium, University of Oxford, UK
Unwinding assay for the BLM helicase was carried out in a reaction buffer containing 50 mM Tris-HCl pH 7.5, 50mM NaCl, 2mM MgCl2, 2mM ATP, 1mM DTT, and 0.1 mg/ml BSA. Optimal substrate and enzyme concentrations as well as reaction times were determined experimentally. All reactions were performed at room temperature and terminated by the addition of loading buffer containing 20mM EDTA and 2.5% bromophenol blue. Reaction products were then separated on 15% non-denaturing polyacrylamide gels in 1x TAE, and the DNA was visualized using the Bio-Rad ChemiDocTM XRS Gel Imager. Substrate and product bands were quantified using ImageJ. The data was normalized against no-inhibitor and no-enzyme controls.
Background: qHTS replaces the single test concentration by a dilution series.
Regarding `O=C(Nc1ccc(Br)c(Br)c1)Nc1nnc(-c2ccncc2)s1`, the Potency is 5.01 µM (active). As for `O=C(Nc1ccc(Cl)c(Cl)c1)Nc1cccc(-c2ccncc2)n1`, the Potency is 3.98 µM (active).

Turning to `N#Cc1cc(NC(=O)Nc2nnc(-c3ccncc3)s2)ccc1-c1ccc[nH]1`, the Potency was 3.55 µM (active). Same read-out and setting: with `O=C(Nc1ccc(F)c(C(F)(F)F)c1)Nc1nnc(-c2cccnc2)s1` the figure was 3.55 µM (active). For `Cc1ccc(-c2nnc(NC(=O)Nc3ccc4ccccc4c3)s2)cc1`, the “activity change, negative = inhibition” value is -1.64% (inactive). On to `N#Cc1cc(NC(=O)Nc2nnc(-c3ccncc3)s2)ccc1Br`, for which the Potency was 0.501 µM (active). As to `CCOc1ccc(NC(=O)Nc2ccc(-c3nc4ccccc4[nH]3)cc2)cc1`, the “activity change, negative = inhibition” value is -5.73% (inactive). In the case of `O=C(Nc1ccc(Cl)c(Cl)c1)Nc1nnc(N2CCNCC2)s1`, the “activity change, negative = inhibition” value is 10.7% (inactive). Same read-out and setting: with `O=C(Nc1ccc(-c2nc3ccccc3[nH]2)cc1)Nc1ccc2c(c1)CCCO2` the figure was -2% (inactive); with `O=C(Nc1ccc2ccccc2c1)Nc1nnc(-c2ccc(F)cc2)s1`, -1.89% (inactive). On to `N#Cc1ccc(NC(=O)Nc2nnc(-c3ccncc3)s2)c(Cl)c1`, for which the Potency is 11.2 µM (active).

On to `O=C(Nc1ccc(Cl)c(Cl)c1)Nc1nc(-c2ccncc2)cs1`, for which the Potency was 28.2 µM (active). In the case of `O=C(Nc1ccc2ccccc2c1)Nc1nnc(-c2cccnc2)s1`, the Potency is 10 µM (active).

With `O=C(Nc1ccc(F)c(C(F)(F)F)c1)Nc1nc(-c2ccncc2)cs1`, the “activity change, negative = inhibition” value was -3.13% [at 53.6 µM] (inactive). Take `O=C(NCc1ccc(Cl)c(Cl)c1)Nc1nnc(-c2ccncc2)s1`: the Potency was 39.8 µM (active). The same measure, in the same setting: in the case of `O=C(Nc1ccc(Br)c(Br)c1)Nc1nnc(-c2cccnc2)s1` it was 3.55 µM (active). Take `Cc1cc(NC(=O)Nc2nnc(C3CCCCC3)s2)ccc1Br`: the “activity change, negative = inhibition” value was -10.8% (inactive). On the same count and under the same terms, in the case of `Cc1cc(NC(=O)Nc2nnc(C3CCCCC3)s2)ccc1F` it was 2.36% (inactive); in that of `O=C(Nc1ccc(F)c(C(F)(F)F)c1)Nc1nnc(C2CCCCC2)s1`, 5.75% (inactive). Regarding `Cc1cc(NC(=O)Nc2cccc(-c3ccncc3)n2)ccc1Cl`, the Potency is 4.47 µM (active) and 3.55 µM (active). As for `O=C(Nc1ccc2ccccc2c1)Nc1nnc(-c2ccccc2F)s1`, the “activity change, negative = inhibition” value is -2.28% (inactive). Turning to `O=C(Nc1ccc(Cl)c(C(F)(F)F)c1)Nc1cccc(-c2ccncc2)n1`, the Potency was 20 µM (active). Consider `Cc1cc(NC(=O)Nc2nnc(-c3ccncc3)s2)ccc1C#N`, for which the Potency is 3.16 µM (active). Regarding `O=C(Nc1ccc(Br)c(Br)c1)Nc1cccc(-c2ccncc2)n1`, the Potency was 0.891 µM (active). On the same count and under the same terms, with `O=C(Nc1ccc2ccccc2c1)Nc1nnc(-c2ccncc2)s1` the figure was 10 µM (active); with `Cc1cc(NC(=O)Nc2nnc(-c3ccncc3)s2)ccc1F`, 15.8 µM (active). As for `O=C(Nc1ccc(-c2nc3ccccc3[nH]2)cc1)Nc1ccc2c(c1)OCCO2`, the “activity change, negative = inhibition” value is -0.67% (inactive). Regarding `O=C(Nc1ccc2ccccc2c1)Nc1nnc(-c2ccccc2)s1`, the “activity change, negative = inhibition” value was 4.37% (inactive).

For `O=C(Nc1nnc(-c2ccncc2)s1)Nc1ccc(Cl)cc1F`, the Potency was 28.2 µM (active). In the case of `O=S(=O)(Cc1ccc(Cl)c(Cl)c1)Nc1nnc(-c2ccncc2)s1`, the “activity change, negative = inhibition” value is -0.31% (inactive). Take `O=C(Nc1ccc(Cl)c(Cl)c1)Nc1nnc(-c2ccncc2)o1`: the “activity change, negative = inhibition” value was 0.56% (inactive). For the compound `COc1ccc(-c2nnc(NC(=O)Nc3ccc4ccccc4c3)s2)cc1OC`, the “activity change, negative = inhibition” value was -6.42% (inactive). Take `O=C(Nc1ccc(F)nc1)Nc1nnc(-c2ccncc2)s1`: the Potency was 22.4 µM (active). Same read-out and setting: with `Cc1cc(NC(=O)Nc2cccc(-c3ccncc3)n2)ccc1Br` the figure was 12.6 µM (active). Still for that read-out and setting: in the case of `O=C(Nc1ccc(Cl)c([N+](=O)[O-])c1)Nc1nnc(-c2ccncc2)s1` it was 1 µM (active); in that of `O=C(Nc1nnc(-c2ccncc2)s1)Nc1ccc(Cl)cc1Cl`, 31.6 µM (active). The same measure, in the same setting: with `O=C(Nc1ccc(Cl)c([N+](=O)[O-])c1)Nc1nnc(-c2ccc(F)cc2)s1` the figure was 2.24 µM (active).

In the case of `O=C(Nc1ccc(-n2cncn2)c(F)c1)Nc1nnc(-c2ccncc2)s1`, the Potency was 14.1 µM (active).

On to `O=C(Nc1ccc(Cl)c(Cl)c1)N1CCN(c2ccncc2)CC1`, for which the “activity change, negative = inhibition” value is 6% [at 53.6 µM] (inactive).

Consider `O=C(Nc1ccc2ccccc2c1)Nc1nnc(-c2ccc(Cl)cc2)s1`, for which the “activity change, negative = inhibition” value was -10.2% (inactive).
